# PubChem BioAssay (NCI)
# The panel holds about 83,000 compounds, 20% with a hit somewhere; the sample as a whole holds those more often.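 Compound tested at a single concentration for 48 hours in 96-well plates; a percent growth value below 10 was scored as active.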 A number with no mark means an inactive call. Calls of active or inactive are those of the source.
# Test system: NCI-H226 lung
# Test: NCI-60 one-dose screen, 48 h (100 = growth as untreated, 0 = no growth, -100 = all killed)
# Details: 10 µM unless noted
# Experimental: Growth inhibition of the NCI-H226 human Non-Small Cell Lung tumor cell line is measured as a screen for anti-cancer activity. Cells are grown in 96 well plates and exposed to the test compound for 48 hours. Compounds are tested at a single concentration, which is 10^-5 M for most compounds. The reported endpoint is percent growth (GI% or GIPRCNT), where numbers from 0 - 100% represent growth inhibition, and numbers from -100% - 0 represent cell death. For example, a value of 40 represents 60% growth inhibition. A value of 0 means no net growth occurred over the course of the experiment. A value of -40 indicates 40% of cells at the beginning of the experiment died by the end of the experiment. A value of -100 means all cells are dead at the end of the experiment.
# NCI-60 Human Tumor Cell Lines Screen was performed using the standard one-dose NCI protocol, which is described in more detail at https://dtp.cancer.gov/discovery_development/nci-60/default.htm.
# Compounds with GIPRCNT values below 10 were considered active. Activity score was based on GIPRCNT using the following formula: […]
# Score is 0 for GIPRCNT values of 100 or above, 50 for GIPRCNT values of 0, and 100 for GIPRCNT values of -100.
row,Structure (SMILES),growth
1,COC(=O)CNC(=O)c1cccc(-c2cc(=O)c3c(OC)c(OC)c(OC)cc3o2)c1,95.8%
2,O=C(CSc1nnc(-c2ccc(Cl)cc2)n1-c1ccccc1)Nc1cccc(F)c1,20.9%
3,O=C(NNc1nc2cc(F)cc(F)c2n2cccc12)c1cccnn1,-3.91% (active)
4,Oc1[nH]c2ccc(Cl)cc2c1N=Nc1nc(N=Nc2c(O)[nH]c3ccc(Cl)cc23)nc(N2CCOCC2)n1,57.3%
5,O=C(CCCCCCN1CC(=O)N2[C@@H](c3ccccc3Br)c3[nH]c4ccccc4c3C[C@H]2C1=O)NO,99.7%
6,CCN(CC)S(=O)(=O)c1ccc(-c2nc(C(Cl)Cl)nc3cc(-c4ccc(F)cc4)nn23)cc1,77.3%
7,Nc1cc(C(=O)N/N=C\c2ccc(OC(F)F)c(OC3CCCC3)c2)nn1CC(O)c1ccccc1 (stereo not given),92.7%
8,O=C(Nc1ccc(Cl)c(C(F)(F)F)c1)Nc1ccc2c(ccn2C(=O)c2cccc(F)c2)c1,36.5%
9,N#Cc1c(-c2cccs2)cc(-c2cnccn2)nc1SCC(=O)N/N=C/c1ccncc1,104%
10,Cn1ncc2c(C(=O)c3ccc(F)cc3)nc(C(C)(C)C)nc21,101%
11,CCOC(=O)c1ccccc1NC1=C(Cl)C(=O)c2nc(C)ccc2C1=O,100%
12,CCS(=O)(=O)Nc1ccc(C(=O)CC2(O)C(=O)Nc3ccccc32)cc1 (stereo not given),91.5%
13,CCOC(=O)c1ccc(NC2=CC(=O)C(C)=C(C)C2=O)cc1,95.6%
14,Clc1cccc(/C=N/Nc2nc(N/N=C/c3cccc(Cl)c3)nc(N3CCOCC3)n2)c1,60.4%
15,C#CCN(C)CCCOc1ccc(NC(=O)CCCCCCCCC(=O)NO)cc1Cl,73.2%
16,COC(=O)c1cccc(NC2=C(Cl)C(=O)C(C)=C(C)C2=O)c1,85.9%
17,C=C(C)[C@@H]1CC[C@]2(COP(=O)(OCC)OCC)CC[C@]3(C)[C@H](CC[C@@H]4[C@@]5(C)CC[C@H](OP(=O)(OCC)OCC)C(C)(C)[C@@H]5CC[C@]43C)[C@@H]12,28.3%
18,Cc1ccc(C(=O)CSc2nc3ccccc3c(=O)n2C)cc1,78.5%
19,Brc1cccc(-c2cc(-c3cnc4c(c3)OCCO4)n[nH]2)c1,65.6%
20,CNC(=O)c1cc(N2CCc3cc(NC(=O)Nc4ccc(N5CCN(C)CC5)c(C(F)(F)F)c4)ccc32)ccn1,99.4%

row,Structure (SMILES),growth
1,CN(C)CC(=O)Nc1nc(-c2cccc(NS(=O)(=O)c3cccc4c(N(C)C)cccc34)c2)cs1,74.1%
2,OCC(Nc1ncnc2ccc(-c3cnc4cnccn34)cc12)c1ccccc1 (stereo not given),67.5%
3,Cc1ccccc1N1CCN(C2=C(Cl)C(=O)c3ncccc3C2=O)CC1,94.2%
4,O=[N+]([O-])c1ccc(NC(=S)NNC(=S)Nc2ccc(Br)cc2)cc1,97.3%
5,CCC(=C(c1ccc(OCCN(C)C)cc1)c1ccc(OCCN(C)C)cc1)c1ccc(Cl)cc1,21.7%
6,COc1ccc(C(=NNS(=O)(=O)c2ccc(C)cc2)c2ccccc2)cc1OC,99.5%
7,CN1CCN(c2ccc(Nc3nc(NCCNS(=O)(=O)c4ccc5ccccc5c4)c4sccc4n3)cc2)CC1,98.4%
8,N#Cc1c(-c2cccs2)cc(-c2cnccn2)nc1SCC(=O)N/N=C/c1ccccc1,50.8%
9,COc1ccc(/C=N\NC(=O)c2cnn(CC(O)c3ccccc3)c2N)cc1OCc1ccc(Cl)cc1 (stereo not given),90.7%
10,CCOP(=O)(OCC)OC[C@]12CCC(C)(C)CC1C1=CC[C@@H]3[C@@]4(C)CCCNC(C)(C)[C@@H]4CC[C@@]3(C)[C@]1(C)CC2 (stereo not given in full),89%
11,CC(Nc1c(C#N)cnc2ccc(-c3cncc(-c4n[nH]c(=O)o4)c3)cc12)c1ccccc1 (stereo not given),2.2% (active)
12,Cn1c(SCC(=O)c2ccc(Br)cc2)nc2ccccc2c1=O,90.7%
13,CNC(=O)c1cc(-c2ccc(NC(=S)Nc3cccc(C(F)(F)F)c3)cc2)nc2cccnc12,95.8%
14,N#Cc1c(-c2ccc(F)cc2)cc(-c2c[nH]c3ccccc23)nc1-c1c[nH]c2ccccc12,94%
15,C#C[C@]1(O)CC[C@H]2[C@@H]3CC=C4c5sc(NCc6ccccc6)nc5CC[C@]4(C)[C@H]3CC[C@@]21C,75.6%
16,Cc1ccc2c(n1)C(=O)C(Cl)=C(Nc1cccc(C(F)(F)F)c1)C2=O,73.3%
17,CCOC(=O)C1=C(C)NC(C)=C(C(=O)OC(C)C)C1c1cccc(C#N)c1 (stereo not given),98.1%
18,Cc1csc(/N=C(N)/N=C(\N)c2cccs2)n1,99.1%
19,CN(C)S(=O)(=O)c1ccc(-c2nc(C(Cl)Cl)nc3cc(-c4ccc(F)cc4)nn23)cc1,45.4%
20,CC(=C(c1ccc(OCCN(C)C)cc1)c1ccc(OCCN(C)C)cc1)c1ccc(Cl)cc1,-11.9% (active)
